Measured values taken from PubChem BioAssay (Tox21).
Inconclusive results are not listed. Active and inactive are the calls of the source. Unless noted, calls come from the whole dose curve.

Assays:
[1] = Nuclear factor erythroid 2-related factor 2/antioxidant responsive element (Nrf2/ARE) small molecule agonists: qHTS cell viability counter screen in human keratinocytes (AID 1919968; active = well fitted curve in the direction sought with a large enough effect in the repeat runs; an effect the other way counts as inactive or inconclusive; note: nearly all actives have a fitted effect of over 55% in size)
In short: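 In human HaCaT keratinocytes stably expressing an ARE-driven luciferase, compound exposure lasted 23 h at 37 C under 5% CO2. Viable cells are quantified with a protease-based fluorogenic reagent (CellTiter-Fluor) read 1 h after addition.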

[2] = biological target: Gonadotropin-releasing hormone receptor (Homo sapiens) (UniProt P30968); experiment: Human gonadotropin-releasing hormone receptor (GnRHR) small molecule agonists, calcium flux assay in GnRHR-HEK293 cells (AID 1920063); note: nearly all actives have a fitted effect of over 35% in size
Gonadotropin-releasing hormone receptor (Homo sapiens), sequence (P30968 whole entry, looked up): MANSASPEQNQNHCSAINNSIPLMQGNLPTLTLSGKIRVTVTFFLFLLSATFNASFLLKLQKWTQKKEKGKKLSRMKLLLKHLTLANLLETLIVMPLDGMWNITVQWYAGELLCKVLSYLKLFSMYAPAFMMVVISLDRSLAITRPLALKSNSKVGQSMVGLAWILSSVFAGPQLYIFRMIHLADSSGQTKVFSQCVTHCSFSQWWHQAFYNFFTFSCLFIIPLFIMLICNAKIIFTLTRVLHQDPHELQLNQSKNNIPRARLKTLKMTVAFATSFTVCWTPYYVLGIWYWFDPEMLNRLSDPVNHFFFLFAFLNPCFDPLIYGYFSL
In short: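 Intracellular calcium rise is the read-out: engineered human GnRHR HEK293 cells, dye-loaded, are exposed to DMSO-dissolved compounds and fluorescence at Ex/Em 480/540 is tracked for 3 min.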

[3] = biological target: KiSS-1 receptor (Homo sapiens) (UniProt Q969F8); experiment: Human kisspeptin (KISS1R) small molecule agonists, calcium flux assay in KISS1R-HEK293 cells (AID 1920064; active = well fitted curve in the direction sought with a large enough effect in the repeat runs; an effect the other way counts as inactive or inconclusive)
KiSS-1 receptor (Homo sapiens), sequence (Q969F8 whole entry, looked up): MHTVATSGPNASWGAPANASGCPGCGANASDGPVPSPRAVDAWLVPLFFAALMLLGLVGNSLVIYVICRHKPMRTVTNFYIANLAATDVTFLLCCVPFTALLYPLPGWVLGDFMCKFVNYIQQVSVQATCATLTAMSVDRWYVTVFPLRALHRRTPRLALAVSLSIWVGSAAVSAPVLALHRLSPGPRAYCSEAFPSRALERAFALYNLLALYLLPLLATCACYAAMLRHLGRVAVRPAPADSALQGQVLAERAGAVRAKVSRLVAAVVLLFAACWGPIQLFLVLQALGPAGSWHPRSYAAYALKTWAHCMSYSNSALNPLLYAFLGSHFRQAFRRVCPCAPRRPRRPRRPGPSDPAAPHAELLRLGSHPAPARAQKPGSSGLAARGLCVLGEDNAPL
In short: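 Concentration-response testing used 15 concentrations in triplicate on human KISS1R-expressing HEK293 cells. Calcium-dependent fluorescence (Ex/Em 480/540) was followed kinetically for 3 min after compound transfer.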

[4] = G protein-coupled receptor (GPCR) small molecule agonists, calcium flux assay: HEK293 wild type cell line counter screen (AID 1920065)
In short: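 Fluorescence intensity signals activation. After overnight (18 h) culture and a 1 h calcium dye load at 37 C, compounds are added by pin tool and the plate read at 480/540 nm for 3 min in 1 s steps.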

[5] = p53 small molecule agonists, cell-based qHTS assay with rat liver microsomes (AID 1963578)
In short: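 Fluorescence from a beta-lactamase reporter under a p53 response element was measured after cells had been incubated 16 h at 37 C with test compound and rat liver microsomes plus NADPH (0.5 mg/mL final each).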

[6] = p53 small molecule agonists, cell-based qHTS assay with human liver microsomes: qHTS cell viability counter screen (AID 1963579); note: nearly all actives have a fitted effect of over 45% in size
In short: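 Seed p53RE-bla cells at 4,000 per well; incubate 5 h at 37 C; add compound, human liver microsomes and NADPH; incubate 16 h at 37 C; add CellTiter-Glo; after 30 min at room temperature, read luminescence.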

[7] = p53 small molecule agonists, cell-based qHTS assay with rat liver microsomes: qHTS cell viability counter screen (AID 1963580); note: nearly all actives have a fitted effect of over 45% in size
In short: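 Cytotoxicity counter screen: intracellular ATP measured by CellTiter-Glo luminescence in the same wells as the beta-lactamase reporter read, on HCT-116 p53RE-bla cells exposed 16 h at 37 C to compounds with rat liver microsomes and NADPH, each 0.5 mg/mL final.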

[8] = p53 small molecule agonists, cell-based qHTS assay (AID 1963582; active = well fitted activation curve with a large enough effect in the signal ratio in the repeat runs, not every such curve was filed as active; the % refers to the signal ratio)
In short: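 After plating, p53RE-bla cells sat 5 h in the incubator; compounds or DMSO vehicle were pinned in; a 16 h incubation at 37 C followed; FRET substrate was added and, 2 h later at RT, fluorescence was measured.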

[9] = biological target: 5-hydroxytryptamine receptor 2A (Homo sapiens) (UniProt P28223); experiment: 5-hydroxytryptamine receptor 2A (HTR2A) small molecule antagonists, cell-based qHTS assay (AID 1963586); note: nearly all actives have a fitted effect of over 45% in size
5-hydroxytryptamine receptor 2A (Homo sapiens), sequence (P28223 whole entry, looked up): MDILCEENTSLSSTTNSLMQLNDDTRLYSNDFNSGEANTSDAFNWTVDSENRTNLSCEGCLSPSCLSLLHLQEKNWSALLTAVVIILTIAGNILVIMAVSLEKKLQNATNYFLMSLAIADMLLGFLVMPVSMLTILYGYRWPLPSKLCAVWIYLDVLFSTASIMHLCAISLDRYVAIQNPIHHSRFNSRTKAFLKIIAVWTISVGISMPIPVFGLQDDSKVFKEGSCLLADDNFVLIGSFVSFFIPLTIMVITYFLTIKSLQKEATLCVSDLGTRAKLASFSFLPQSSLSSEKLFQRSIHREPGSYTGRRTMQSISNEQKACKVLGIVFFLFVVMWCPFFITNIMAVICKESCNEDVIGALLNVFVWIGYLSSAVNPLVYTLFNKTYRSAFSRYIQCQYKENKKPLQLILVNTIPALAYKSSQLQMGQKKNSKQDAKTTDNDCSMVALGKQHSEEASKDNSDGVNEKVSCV
In short: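 CHO cells stably expressing human HTR2A were plated for 18 h at 37 C, then loaded with calcium dye for 1 h. Compounds were preincubated 5 min at room temperature before DOI (4 nM solution) was added. Kinetic fluorescence was read for 3 min.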

[10] = biological target: 5-hydroxytryptamine receptor 2A (Homo sapiens) (UniProt P28223); experiment: 5-hydroxytryptamine receptor 2A (HTR2A) small molecule agonists, cell-based qHTS assay (AID 1963587); note: nearly all actives have a fitted effect of over 30% in size
In short: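 CHO cells stably expressing human HTR2A, plated 18 h, loaded with calcium dye 1 h at 37 C. Agonist mode: compounds added and intracellular calcium fluorescence recorded kinetically for 2 min at 1 sec intervals.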

[11] = biological target: Muscarinic acetylcholine receptor M1 (Homo sapiens) (UniProt P11229); experiment: Cholinergic receptor muscarinic 1 (CHRM1) small molecule antagonists, cell-based qHTS assay (AID 1963588); note: nearly all actives have a fitted effect of over 40% in size
Muscarinic acetylcholine receptor M1 (Homo sapiens), sequence (P11229 whole entry, looked up): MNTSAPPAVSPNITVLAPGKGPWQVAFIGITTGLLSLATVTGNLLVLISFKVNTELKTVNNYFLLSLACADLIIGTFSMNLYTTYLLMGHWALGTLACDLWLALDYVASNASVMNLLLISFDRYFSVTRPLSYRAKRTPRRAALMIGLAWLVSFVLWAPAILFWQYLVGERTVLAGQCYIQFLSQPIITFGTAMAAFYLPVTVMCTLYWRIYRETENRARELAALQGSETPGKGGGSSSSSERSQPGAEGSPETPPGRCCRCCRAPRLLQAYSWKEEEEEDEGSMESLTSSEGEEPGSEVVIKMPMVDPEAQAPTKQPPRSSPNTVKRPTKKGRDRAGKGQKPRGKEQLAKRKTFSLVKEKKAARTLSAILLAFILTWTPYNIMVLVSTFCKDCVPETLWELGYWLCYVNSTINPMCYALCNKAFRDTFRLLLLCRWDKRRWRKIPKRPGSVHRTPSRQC
In short: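 Compounds were tested at 15 concentrations in three independent runs. Dye-loaded CHRM1-CHO cells were exposed 5 min at room temperature before stimulation by acetylcholine added at 50nM. Intracellular calcium was read kinetically on FDSS for 3 min.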

[12] = biological target: Muscarinic acetylcholine receptor M1 (Homo sapiens) (UniProt P11229); experiment: Cholinergic receptor muscarinic 1 (CHRM1) small molecule agonists, cell-based qHTS assay (AID 1963589); note: nearly all actives have a fitted effect of over 35% in size
In short: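 Fluorescent calcium dye reports M1 activation in stably transfected CHO cells. Compounds, 15 concentrations, added after 1 h dye loading at 37 C; kinetic reading at 1 sec intervals.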

[13] = cAMP Responsive Elements (CRE) small molecule agonists, cell-based qHTS assay (AID 1963590)
In short: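 Compound exposure lasted 3 h at 37 C/5% CO2 in CRE-bla HEK 293T cells grown in assay medium with 10% dialyzed FBS and 25 mM HEPES. Reporter signal came from LiveBLAzer B/G FRET substrate, 2 h, room temperature.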

[14] = cAMP Responsive Elements (CRE) small molecule antagonists, cell-based qHTS assay (AID 1963591; active = well fitted inhibition curve with a large enough effect in the signal ratio in the repeat runs, not every such curve was filed as active; the % refers to the signal ratio)
In short: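 Stimulation used NKH477 at a final 0.25 uM for 3 h in compound-treated CRE-bla HEK293T cells, seeded 18 h beforehand. Reporter activity was measured with LiveBLAzer B/G FRET substrate after 2 h at room temperature.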

[15] = biological target: Beta-2 adrenergic receptor (Homo sapiens) (UniProt P07550); experiment: Adrenergic beta2 receptor (ADRB2) small molecule antagonists, cell-based qHTS assay (AID 1963592); note: series mostly up to about 92 µM; nearly all actives have a fitted effect of over 50% in size
Beta-2 adrenergic receptor (Homo sapiens), sequence (P07550 whole entry, looked up): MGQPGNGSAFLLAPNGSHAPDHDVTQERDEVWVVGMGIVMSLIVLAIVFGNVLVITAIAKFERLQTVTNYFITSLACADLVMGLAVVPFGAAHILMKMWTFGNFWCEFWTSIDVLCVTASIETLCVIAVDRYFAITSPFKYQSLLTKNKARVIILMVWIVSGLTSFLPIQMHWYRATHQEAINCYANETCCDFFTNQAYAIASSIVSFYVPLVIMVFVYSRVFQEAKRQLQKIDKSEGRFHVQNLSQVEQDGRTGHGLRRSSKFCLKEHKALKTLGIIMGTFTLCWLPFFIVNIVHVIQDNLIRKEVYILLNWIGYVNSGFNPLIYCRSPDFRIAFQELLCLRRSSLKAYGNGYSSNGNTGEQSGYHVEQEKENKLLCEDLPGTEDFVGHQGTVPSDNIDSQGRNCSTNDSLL
In short: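 Assay format: CHO-ADRB2 cells, 18-20hr seeding at 37C/5% CO2, then compound plus 1nM isoproterenol agonist mix for 0.5hr RT. Homogeneous time-resolved fluorescence cAMP detection after 1hr, expressed as 665/615 nm ratio.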

[16] = biological target: D(2) dopamine receptor (Homo sapiens) (UniProt P14416); experiment: Dopamine D2 receptor (DRD2) small molecule antagonists, cell-based qHTS assay (AID 1963595; active = well fitted inhibition curve with a large enough effect in the signal ratio in the repeat runs, with a control signal flat; the % refers to the signal ratio)
D(2) dopamine receptor (Homo sapiens), sequence (P14416 whole entry, looked up): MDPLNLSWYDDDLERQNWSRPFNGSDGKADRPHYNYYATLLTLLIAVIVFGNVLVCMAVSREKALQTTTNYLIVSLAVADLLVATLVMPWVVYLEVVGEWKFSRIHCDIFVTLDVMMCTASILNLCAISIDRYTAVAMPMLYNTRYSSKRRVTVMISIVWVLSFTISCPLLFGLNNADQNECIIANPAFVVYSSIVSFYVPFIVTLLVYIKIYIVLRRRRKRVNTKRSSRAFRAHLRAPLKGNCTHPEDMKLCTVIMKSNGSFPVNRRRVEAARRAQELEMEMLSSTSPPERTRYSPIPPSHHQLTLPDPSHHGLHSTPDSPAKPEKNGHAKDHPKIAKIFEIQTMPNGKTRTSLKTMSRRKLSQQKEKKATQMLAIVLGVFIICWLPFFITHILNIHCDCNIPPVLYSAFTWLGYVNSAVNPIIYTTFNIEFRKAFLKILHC
In short: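 Stable D2 receptor HEK293 line, 24 h after seeding. Compound preincubated 10 min, then quinpirole (12 nM) with forskolin analogue NKH477 (200 nM), 30 min, room temperature. Detection by time-resolved FRET of cAMP.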

[17] = p53 small molecule agonists, cell-based qHTS assay: qHTS cell viability counter screen (AID 1963581); note: nearly all actives have a fitted effect of over 45% in size
In short: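 Luminescence from CellTiter-Glo, reflecting ATP content, serves as the cytotoxicity measure; it is taken after the 2 h reporter substrate step in HCT-116 p53RE-bla cells dosed for 16 h at 37 C.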

[18] = biological target: Beta-2 adrenergic receptor (Homo sapiens) (UniProt P07550); experiment: Adrenergic beta2 receptor (ADRB2) small molecule agonists, cell-based qHTS assay (AID 1963593);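 note: CHO cells stably overexpressing human ADRB2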
In short: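 CHO cells stably over-expressing ADRB2 were plated overnight at 37C, then dosed with compounds plus a stimulation mix containing 100uM IBMX and 25uM Ro-20-1724 for 0.5hr at room temperature. cAMP was measured by HTRF competition, 1hr.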

[19] = biological target: D(2) dopamine receptor (Homo sapiens) (UniProt P14416); experiment: Dopamine D2 receptor (DRD2) small molecule agonists, cell-based qHTS assay (AID 1963594); note: nearly all actives have a fitted effect of over 35% in size
In short: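 HEK293 cells stably expressing human DRD2, pre-treated with PDE inhibitor Ro20-1724 (0.1 mM final) and compound 10 min at room temperature, then stimulated with NKH477 (200nM […]) for 30 min. cAMP read by HTRF (665/620 nm).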
% is set by controls: 0 for no effect and ±100 for the full control effect.

CCc1ccc(C)cc1
inactive: Potency [1] | Potency [2] | Potency [3] | Potency [4] | Potency [5] | Potency [6] | Potency [7] | Potency [8] | Potency [9] | Potency [10] | Potency [11] | Potency [12] | Potency [13] | Potency [14] | Potency [15] | Potency [16]

COC(C)CCO (configuration not stated)
inactive: Potency [1] | Potency [2] | Potency [3] | Potency [4] | Potency [5] | Potency [7] | Potency [17] | Potency [8] | Potency [10] | Potency [11] | Potency [12] | Potency [13] | Potency [18] | Potency [19] | Potency [16]

C=C(C)C(=O)OC
inactive: Potency [1] | Potency [2] | Potency [3] | Potency [4] | Potency [5] | Potency [6] | Potency [7] | Potency [17] | Potency [9] | Potency [10] | Potency [11] | Potency [12] | Potency [13] | Potency [14] | Potency [15] | Potency [19] | Potency [16]

NC[C@H]1O[C@H](O[C@H]2[C@H](O)[C@@H](O[C@H]3O[C@H](CO)[C@@H](O)[C@H](N)[C@H]3O)[C@H](N)C[C@@H]2N)[C@H](O)[C@@H](O)[C@@H]1O
inactive: activity change, negative = cytotoxicity [1] 2.11% [at 8.39 µM] | activity change [2] -0.795% [at 5.22 µM, hits give high values] | activation [3] 3.49% [at 6.97 µM] | activation [4] -1.23% [at 5.23 µM] | activation [5] 6.15% [at 5.99 µM] | activity change, negative = cytotoxicity [6] 4.31% [at 5.99 µM] | activity change, negative = cytotoxicity [7] 3.51% [at 5.99 µM] | activity change, negative = cytotoxicity [17] 2.96% [at 5.99 µM] | activity change, negative = inhibition [14] -1.06% [at 8.39 µM] | activity change, negative = inhibition [15] 0.292% [at 8.39 µM] | activation [19] 0% [at 8.39 µM] | activity change, negative = inhibition [16] -3.37% [at 8.38 µM]

O=C(C(=O)c1ccc(Br)cc1)c1ccc(Br)cc1
inactive: activity change, negative = cytotoxicity [1] -1.93% [at 19 µM] | activity change [2] 0.0439% [at 11.8 µM, hits give high values] | activation [3] 0.431% [at 15.8 µM] | activation [4] -0.382% [at 11.8 µM] | activation [5] -6.75% [at 13.6 µM] | activity change, negative = cytotoxicity [6] -13.3% [at 13.5 µM] | activity change, negative = cytotoxicity [17] -2.62% [at 13.5 µM] | activity, negative = inhibition [9] 10.2% [at 12.7 µM] | activation [10] 2.38% [at 15.9 µM] | activity, negative = inhibition [11] 5.04% [at 12.6 µM] | activation [12] -0.452% [at 15.8 µM] | activation [13] -0.367% [at 19 µM] | activation [19] -0.026% [at 19 µM]

CC(C)NCC(O)COc1ccc(CCOCC2CC2)cc1 (configuration not stated)
inactive: Potency [1] | Potency [2] | Potency [3] | Potency [4] | Potency [5] | Potency [6] | Potency [17] | Potency [8] | Potency [10] | Potency [11] | Potency [12] | Potency [13] | Potency [16]

C[C@@]12CCC[C@H]1[C@@H]1CC[C@H]3C[C@@H](O)CC[C@]3(C)[C@H]1CC2
inactive: Potency [1] | Potency [2] | Potency [3] | Potency [4] | Potency [5] | Potency [6] | Potency [7] | Potency [17] | Potency [8] | Potency [9] | Potency [10] | Potency [12] | Potency [13] | Potency [14] | Potency [19] | Potency [16]
